TRPML1 agonist = activates the human TRPML1 channel; Q9GZU1; TRPML1-expressing cells, Ca2+ dye fluorescence, FDSS; activation, % (test concentration not listed); actives 0.12% (n = 410,000); in the data active = activation above about 50%; inconclusive = mostly about 30% to 49%; note: 0% is about no effect
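Tetracycline-induced TRPML1-DL cells are seeded and incubated overnight before loading with a no-wash Ca2+ dye and quencher. Agonist activity is taken from the 110 s fluorescence read following compound pin-transfer on an FDSS, before EC80 54-4 challenge.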
TRPML1 blocker = human mucolipin-1 channel inhibition; actives 0.02% (n = 390,000); activity change, negative = inhibition, % (test concentration not listed); TRPML1-inducible cells, Ca2+ dye fluorescence, FDSS; hits give low values; inhibition of EC80 agonist-evoked calcium signal; Q9GZU1; in the data active = activity change below about -50%; inconclusive = between about -30% and that limit;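 note: stimulus is agonist 54-4 at its EC80 concentration; % is set by controls: 0 for no effect and ±100 for the full control effect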
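TRPML1-DL cells, Tet-induced overnight (~16 h, 37 °C) at 1,500 cells/well, were loaded with Ca8 no-wash dye plus quencher for 45-90 min at room temperature. Compounds were pinned during FDSS kinetic reading; agonist 54-4 at EC80 (4 uM final) then added.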
PTHR1 ag = agonists of human PTHR1 parathyroid hormone receptor; Q03431; HEK293 GP2 PTHR1 cells, GloSensor cAMP luminescence, 1 h; Potency, µM (doses to about 115 µM), inactives show at the highest dose activation, most hits filed as activators; actives 0.075% (n = 410,000); AID 743266; note: potency is the fitted concentration of half-maximal effect; nearly all actives have a fitted effect of over 55% in size
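HEK-293-derived GP2 cells expressing PTHR1 and a GloSensor cAMP reporter, 3,000/well, plated overnight, given luciferin plus IBMX (each 0.5 mM as added) for 1 h at 37 °C, then compound for 1 h at 37 °C. Luminescence was read after 15 min at room temperature.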
TRHR PAM = allosteric enhancers of human TRH receptor | actives 0.66% (n = 360,000) | P34981 | enhancement, % at 2 µM | TRHR cells, fluo-8 calcium fluorescence, EC20 TRH enhancement; in the data active = enhancement above about 30%; note: 0% is about no effect
Target sequence (P34981 whole entry, looked up): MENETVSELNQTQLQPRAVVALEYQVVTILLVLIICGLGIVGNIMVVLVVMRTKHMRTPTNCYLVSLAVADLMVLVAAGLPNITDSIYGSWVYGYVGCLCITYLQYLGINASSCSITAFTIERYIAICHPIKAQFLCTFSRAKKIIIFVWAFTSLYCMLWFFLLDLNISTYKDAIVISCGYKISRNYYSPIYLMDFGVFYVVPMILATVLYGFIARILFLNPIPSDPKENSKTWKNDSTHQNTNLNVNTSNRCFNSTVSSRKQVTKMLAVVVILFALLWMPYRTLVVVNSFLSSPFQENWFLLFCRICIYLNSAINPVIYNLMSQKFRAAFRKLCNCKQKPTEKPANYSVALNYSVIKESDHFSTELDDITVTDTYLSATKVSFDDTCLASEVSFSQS
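TRHR-expressing cells loaded with fluo-8 calcium dye were read kinetically (ex 480/em 530) during compound addition, then stimulated with an EC20 of TRH (10 nM final). Enhancement of the Gq-mediated intracellular calcium response was scored.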
TRHR agonist = TRH receptor (human) agonism. P34981. TRHR cells, calcium flux fluo-8, FDSS agonist mode. activation, % at 2 µM. actives 0.18% (n = 360,000). AID 493084; in the data active = activation above about 30%; note: 0% is about no effect
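TRHR-expressing cells loaded with fluo-8 calcium dye; 23 nL library compound pin-transferred, kinetic FDSS fluorescence (Ex 480/Em 530) recorded about 180 s for agonist-induced calcium release, before a 10 nM TRH EC20 addition for potentiator mode.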
GLP1R cytotox = cytotoxic in the GLP-1 receptor inverse agonist counter-screen; Potency, µM (titrated, usually from 38.3 µM), inactives show at the highest dose activity change, negative = inhibition, hits mostly inhibitors; HEK293 cAMP-luciferase reporter cells, luminescence, 24 h; actives 0.13% (n = 410,000); AID 624418;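 note: loss of luciferase light is scored as toxicity; potency is the fitted concentration of half-maximal effect; % is set by controls: 0 for no effect and ±100 for the full control effect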
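Cells in DMEM/10% Nu serum/1% pen-strep, 1536-well format. Pre-incubated 12 h, dosed with 23 nL compound, incubated a further 24 h. Luciferase detection, 12 min at room temp, luminescence.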
An asterisk follows results filed as active; i = inactive; ? = inconclusive; . = no result shown; [ ] = another dose, or the depositor's remark. A selection: hits, their analogues and other compounds. The true share with any hit is near 0.93%. Unless noted, calls come from the whole dose curve; as a rule, active = well fitted curve in the direction sought with a large enough effect; inconclusive = small, poorly fitted or top-dose-only effect, or another doubt; inactive = no such curve, though single readings can be large; an effect the other way counts as inactive or inconclusive.

SMILES	TRPML1 agonist	TRPML1 blocker	PTHR1 ag	TRHR PAM	TRHR agonist	GLP1R cytotox
Nc1ccc2ccc3cccc[n+]3c2c1	87*	-7	-11%	9	65*	i
CN1C(=CC=C2C=C(I)C(=O)C(I)=C2)C(C)(C)c2ccccc21	16	-5	-31%	3	9	?
NCCc1ccc(O)cc1	-1	-12	-22%	4	-2	-5%
O=[N+]([O-])c1ccc(N2CCCCCC2)c2nonc12	110*	-21	i	15	142*	?
O=C(c1cc(F)ccc1F)C1CCCN(Cc2ccc3nonc3c2)C1 (centres undefined)	2	4	-85%	11	-1	-2%
CCCCn1c(O)c(/C(C)=N/NC(=O)Nc2ccccc2)c(=O)[nH]c1=O	1	8	i	35*	0	-6%
CC1CCN(S(=O)(=O)c2ccc3nc(Nc4cccc(F)c4)ccc3c2)CC1	5	-4	i	-2	1	?
CC1=CC(=C2C(=O)NC(=O)NC2=O)C=C(C(F)(F)F)N1C(C)C	0	-4	28µM*	2	0	2%
CN1/C(=C\C=C2C(=O)NC(=S)NC2=O)C(C)(C)c2ccccc21	117*	-18	-26%	6	175*	-1%
Cc1ccc(C2c3c(-c4cc(C)ccc4O)n[nH]c3C(=O)N2Cc2ccco2)cc1 (centres undefined)	2	21	-8%	3	0	?
CCN(CC)c1ccc(/C=C/C(=O)c2ccc(Br)cc2)cc1	88*	-14	i	-1	166*	293%
COc1ccc(-c2c(C)nn3c(-c4ccccc4)cc(C)nc23)cc1OC	-1	20	-52%	36*	1	-4%
Oc1ccc(Cl)cc1CN1CCN(Cc2ccccc2)CC1	2	-3	-2%[57.5 µM]	31*	1	-18%
Cc1cccc(C(=O)NC(=S)Nc2cccc3nc(C)ccc23)c1	2	38	-34%	-2	-1	?
COc1cccc(N2CCN(c3c4c(nc5nncn35)CCC4)CC2)c1	1	-11	-45%	-1	0	4%
COc1ccccc1-n1c(/C=C/c2ccc(O)cc2)nc2ccccc2c1=O	3	30	-69%	39*	1	86%
O=c1cc(C(F)(F)F)c2cc3c4c(c2o1)CCCN4CCC3	106*	-1	i	6	240*	i
Cc1cccc(-n2c(O)c(/C=C/C=Nc3ccccc3)c(=O)[nH]c2=O)c1	16	33	i	-2	19	10%
COC(=O)C1=C(c2ccc(F)cc2OCc2ccccc2)C[C@@H]2CC[C@H]1N2C(=O)NCc1ccccc1	-1	10	-30%	-9	0	-9%
CCN1/C(=C/C(C)=C/c2sc3ccccc3[n+]2CC)Sc2ccccc21	2	-10	-35%	5	2	13µM*
O=c1[nH]c(=S)[nH]c(O)c1N=Nc1ccc2c(c1)OCO2	1	7	-3%	6	2	10µM*
O=C(CCl)c1ccc(O)c(O)c1	-1	.	.	.	.	.
C=CCCC[C@@H]1OC(=O)CNC(=O)C([C@@H](C)CC)NC(=O)[C@@H]2CCCN2C(=O)C([C@@H](C)CC)OC(=O)[C@H](Cc2ccccc2)N(C)C(=O)[C@H](C(C)C)NC(=O)C1(C)C (some centres undefined)	24	.	-1%	.	.	?
CCC(=O)O[C@H]1CC[C@H]2[C@@H]3CCC4=CC(=O)CC[C@]4(C)[C@H]3CC[C@]12C	-1	18	-37%	.	.	2%
CCC(C)C1NC(=O)C2CCCN2C(=O)C(CC(C)C)OC(=O)CCNC(=O)C(C)N(C)C(=O)C(C(C)C)N(C)C1=O (centres undefined)	0	-7	9%	.	.	4.5µM*
C[C@H]1CCCC=CC2C[C@H](O)C[C@@H]2[C@H](O)C=CC(=O)O1 (some centres undefined)	0	.	.	.	.	.

Screening results: PubChem, National Center for Advancing Translational Sciences (NCATS)
